This note sets out measurements from PubChem BioAssay (NCI).

Values joined by “and” are separate entries in the source; they are usually repeats but may differ in a detail not shown here. Equal values may be shown once. This is part of a sample that, as a whole, favours compounds with a hit. Of some 79,000 tested, about 15% had one in any assay. More than one record can exist for a structure, and the calls need not agree. Active and inactive are the calls of the source. Cut-off read from the data, not from the text of the source: active = growth inhibition above about 70%; inactive = the rest.

Assay [1] is described as follows: NCI Yeast Anticancer Drug Screen. Data for the rad50 strain (AID 155).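 Note: 0% = growth of vehicle-only cultures of the same strain.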 Particulars: S. cerevisiae rad50 strain growth inhibition, stronger effect = higher value. In short, it runs like this: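 Inhibition values express reduced yeast growth in compound-treated cultures relative to vehicle-treated controls.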
Assay [2] can be described thus: NCI Yeast Anticancer Drug Screen. Data for the mec2-1 strain (AID 157). Particulars: S. cerevisiae mec2-1 strain, stronger effect = higher value. In short, it runs like this:
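Mutant yeast (mec2-1) grown with compound; growth inhibition relative to vehicle control reported.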

A short description of assay [3]: NCI Yeast Anticancer Drug Screen. Data for the sgs1 mgt1 strain (AID 161).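 Note: 0% = growth of cultures given vehicle only.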 Particulars: S. cerevisiae sgs1 mgt1 strain, stronger effect = higher value. A digest of the protocol: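 Growth of a repair-deficient yeast mutant was monitored after compound treatment and expressed as inhibition relative to vehicle-treated cultures.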
A short description of assay [4]: NCI Yeast Anticancer Drug Screen. Data for the cln2 rad14 strain (AID 165).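 Note: 0% = growth equal to vehicle treated cultures.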 Particulars: S. cerevisiae cln2 rad14 strain, stronger effect = higher value. In short, it runs like this: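 Readout is yeast growth inhibition versus vehicle-treated controls, using a strain with cln2 and rad14 alterations exposed to compound.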
Assay [5] can be described thus: NCI Yeast Anticancer Drug Screen. Data for the bub3 strain (AID 167). Particulars: S. cerevisiae bub3 mutant strain, stronger effect = higher value. A digest of the protocol: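 Steps: expose the mutant yeast strain to compound; grow alongside vehicle-treated cultures; measure growth; express inhibition against the vehicle cultures.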
A short description of assay [6]: NCI Yeast Anticancer Drug Screen. Data for the mlh1 rad18 strain (AID 175). Particulars: S. cerevisiae mlh1 rad18 strain growth inhibition, stronger effect = higher value. In short, it runs like this:
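Genetically defined yeast (DNA repair-deficient) exposed to compounds; growth inhibition determined relative to vehicle.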

Where [7] appears, read: at 5.0 µM (retest, dose inferred, filed as 0.5).
[8] abbreviates: at 50.0 µM (retest, dose inferred, filed as 5.0).

As for `CN(C)/C=C1\CCc2ccc([N+](=O)[O-])cc2C1=O`, the growth inhibition in assay [1] (setting [7]) was 19% (inactive); in assay [1] (setting [8]), 21% (inactive); in assay [1] (at 50.0 µM), 6.9% (inactive); in assay [2] (setting [7]), 17% (inactive); in assay [2] (setting [8]), 25% (inactive); in assay [2] (at 50.0 µM), 0.45% (inactive). Moreover, the growth inhibition in assay [3] (setting [7]) was 24% (inactive); in assay [3] (setting [8]), 29% (inactive); in assay [3] (at 50.0 µM), 16.4% (inactive); in assay [4] (setting [7]), 31% (inactive); in assay [4] (setting [8]) it was 17% (inactive); in assay [4] (at 50.0 µM), 12.1% (inactive). Besides, the growth inhibition is 26% (inactive) in assay [5] (setting [7]); 19% (inactive) in assay [5] (setting [8]); 21.4% (inactive) in assay [5] (at 50.0 µM); 29% (inactive) in assay [6] (setting [7]); 35% (inactive) in assay [6] (setting [8]); -28.4% (inactive) in assay [6] (at 50.0 µM).
Take `COC(=O)C1OC(OC(C)=O)C(OC(C)=O)C(OC(C)=O)C1OC(C)=O` (stereo unspecified): the growth inhibition in assay [1] (setting [7]) is -4% (inactive); in assay [1] (setting [8]), 5% (inactive); in assay [1] (at 50.0 µM) it was 7.25% (inactive) and 3.25% (inactive); in assay [2] (setting [7]), -6% (inactive); in assay [2] (setting [8]) it was 8% (inactive); in assay [2] (at 50.0 µM), 14.4% (inactive) and 8.2% (inactive). The growth inhibition in assay [3] (setting [7]) was -5% (inactive); in assay [3] (setting [8]), 9% (inactive); in assay [3] (at 50.0 µM), 7.05% (inactive) and 10.9% (inactive); in assay [4] (setting [7]), 1% (inactive); in assay [4] (setting [8]), -2% (inactive); in assay [4] (at 50.0 µM), -12.2% (inactive) and 60.5% (inactive). In addition, the growth inhibition in assay [5] (setting [7]) was -4% (inactive); in assay [5] (setting [8]), 11% (inactive); in assay [5] (at 50.0 µM), -7.15% (inactive) and 24.6% (inactive); in assay [6] (setting [7]) it was -7% (inactive); in assay [6] (setting [8]) it was 14% (inactive); in assay [6] (at 50.0 µM), 16% (inactive) and 9.3% (inactive).
Turning to `O=[N+]([O-])C(/C=C(\Cl)[N+](=O)[O-])=C(Nc1ccccc1)Nc1ccccc1`, the growth inhibition in assay [1] (setting [7]) was -23% (inactive); in assay [1] (setting [8]), 98% (active); in assay [1] (at 50.0 µM), 86.8% (active); in assay [2] (setting [7]) it was -7% (inactive); in assay [2] (setting [8]) it was 99% (active); in assay [2] (at 50.0 µM) it was 88.2% (active). The growth inhibition was -16% (inactive) in assay [3] (setting [7]); 98% (active) in assay [3] (setting [8]); 86.8% (active) in assay [3] (at 50.0 µM); 1% (inactive) in assay [4] (setting [7]); 98% (active) in assay [4] (setting [8]); 82.8% (active) in assay [4] (at 50.0 µM). The growth inhibition is -33% (inactive) in assay [5] (setting [7]); 99% (active) in assay [5] (setting [8]); 85.8% (active) in assay [5] (at 50.0 µM); 27% (inactive) in assay [6] (setting [7]); 99% (active) in assay [6] (setting [8]); 80.3% (active) in assay [6] (at 50.0 µM).
For `COc1ccc(/C=C/NC=O)cc1`, the growth inhibition in assay [1] (setting [7]) is -2% (inactive); in assay [1] (setting [8]), -1% (inactive); in assay [1] (at 50.0 µM), -17.2% (inactive); in assay [2] (setting [7]) it was -3% (inactive); in assay [2] (setting [8]), 0% (inactive); in assay [2] (at 50.0 µM), 0.35% (inactive). Besides, the growth inhibition in assay [3] (setting [7]) is -2% (inactive); in assay [3] (setting [8]), -1% (inactive); in assay [3] (at 50.0 µM), -9.6% (inactive); in assay [4] (setting [7]), -2% (inactive); in assay [4] (setting [8]), 4% (inactive); in assay [4] (at 50.0 µM), -8.25% (inactive). Moreover, the growth inhibition was 1% (inactive) in assay [5] (setting [7]); 6% (inactive) in assay [5] (setting [8]); 19.8% (inactive) in assay [5] (at 50.0 µM); -3% (inactive) in assay [6] (setting [7]); -2% (inactive) in assay [6] (setting [8]); 28.9% (inactive) in assay [6] (at 50.0 µM).
As to `CC[N+](CC)=c1ccc2nc3c(cc(N)c4ccccc43)oc-2c1`, the growth inhibition in assay [1] (setting [7]) is -8% (inactive); in assay [1] (setting [8]), 42% (inactive); in assay [1] (at 50.0 µM), 71.5% (active) and -20.9% (inactive); in assay [2] (setting [7]), -1% (inactive); in assay [2] (setting [8]) it was 39% (inactive); in assay [2] (at 50.0 µM) it was 52.5% (inactive) and -17.7% (inactive). The growth inhibition in assay [3] (setting [7]) was -9% (inactive); in assay [3] (setting [8]), 42% (inactive); in assay [3] (at 50.0 µM), 38.1% (inactive); in assay [4] (setting [7]), -14% (inactive); in assay [4] (setting [8]), 7% (inactive); in assay [4] (at 50.0 µM), 38% (inactive). Besides, the growth inhibition in assay [5] (setting [7]) was -4% (inactive); in assay [5] (setting [8]), 19% (inactive); in assay [5] (at 50.0 µM), 63% (inactive); in assay [6] (setting [7]), -6% (inactive); in assay [6] (setting [8]), 27% (inactive); in assay [6] (at 50.0 µM) it was 68.8% (inactive) and -28.9% (inactive).
In the case of `O=C(CCC(=O)OCCOc1ccccc1)OCCOc1ccccc1`, the growth inhibition in assay [1] (setting [7]) is 10% (inactive); in assay [1] (setting [8]) it was -1% (inactive); in assay [1] (at 50.0 µM), -3.5% (inactive); in assay [2] (setting [7]), -16% (inactive); in assay [2] (setting [8]), -13% (inactive); in assay [2] (at 50.0 µM), -4.7% (inactive). The growth inhibition in assay [3] (setting [7]) was 17% (inactive); in assay [3] (setting [8]) it was 3% (inactive); in assay [3] (at 50.0 µM), -6.4% (inactive); in assay [4] (setting [7]) it was 7% (inactive); in assay [4] (setting [8]), 20% (inactive); in assay [4] (at 50.0 µM), 21.6% (inactive). The growth inhibition in assay [5] (setting [7]) was 1% (inactive); in assay [5] (setting [8]), 7% (inactive); in assay [5] (at 50.0 µM), -4% (inactive); in assay [6] (setting [7]), 6% (inactive); in assay [6] (setting [8]), 30% (inactive); in assay [6] (at 50.0 µM), -1.75% (inactive).
For the compound `O=C(O)c1ccc2c(c1)Cc1cc([N+](=O)[O-])ccc1-2`, the growth inhibition was -3% (inactive) in assay [1] (setting [7]); 88% (active) in assay [1] (setting [8]); 70.1% (active) in assay [1] (at 50.0 µM); -7% (inactive) in assay [2] (setting [7]); 72% (active) in assay [2] (setting [8]); 13.4% (inactive) in assay [2] (at 50.0 µM). Moreover, the growth inhibition in assay [3] (setting [7]) is 7% (inactive); in assay [3] (setting [8]) it was 85% (active); in assay [3] (at 50.0 µM), 64% (inactive); in assay [4] (setting [7]) it was -92% (inactive); in assay [4] (setting [8]), 83% (active); in assay [4] (at 50.0 µM), 34.6% (inactive). Also, the growth inhibition was -10% (inactive) in assay [5] (setting [7]); 0% (inactive) in assay [5] (setting [8]); 14% (inactive) in assay [5] (at 50.0 µM); 4% (inactive) in assay [6] (setting [7]); 82% (active) in assay [6] (setting [8]); 73% (active) in assay [6] (at 50.0 µM).
